Measurements reported in PubChem BioAssay AID1159580 (chemical genetic matrix, 2015).
In all, about 5,500 compounds went through this assay and about 2,000 (36%) were called active. Roughly 18% stayed inconclusive and do not appear here. Rule as the data show it: active = normalized growth mostly below about 0.91 (no sharp cut-off); inconclusive = no clear call, values can overlap the other calls; inactive = mostly above about 0.92. This is one part of the list.

Experiment: chemical genetic growth profiling, strain panel (AID 1159580);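 also: tested at 20 µM; growth read once vehicle control cultures reached saturation at 30 °C; 1 = growth at the plate median or of vehicle wells; lower values mean less growth of the strain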
Conditions: growth OD
[1] = S. cerevisiae deletion strains, locus YAL013W, strain DEP1, active compounds read low
[2] = S. cerevisiae deletion strains, locus YBR021W, strain FUR4, active compounds read low
[3] = S. cerevisiae deletion strains, locus YBR229C, strain ROT2, active compounds read low
[4] = S. cerevisiae deletion strains, locus YCL029C, strain bik1, active compounds read low
[5] = S. cerevisiae deletion strains, locus YDL035C, strain GPR1, active compounds read low
[6] = S. cerevisiae deletion strains, locus YDL074C, strain BRE1, active compounds read low
[7] = S. cerevisiae deletion strains, locus YDL101C, strain DUN1, active compounds read low
[8] = S. cerevisiae deletion strains, locus YDL134C, strain PPH21, active compounds read low
[9] = S. cerevisiae deletion strains, locus YDL192W, strain arf1, active compounds read low
[10] = S. cerevisiae deletion strains, locus YDR101C, strain arx1, active compounds read low
[11] = S. cerevisiae deletion strains, locus YDR150W, strain NUM1, active compounds read low
[12] = S. cerevisiae deletion strains, locus YDR162C, strain NBP2, active compounds read low
[13] = S. cerevisiae deletion strains, locus YDR318W, strain mcm21, active compounds read low
[14] = S. cerevisiae deletion strains, locus YDR388W, active compounds read low
[15] = S. cerevisiae deletion strains, locus YDR502C, strain sam2, active compounds read low
[16] = S. cerevisiae deletion strains, locus YEL061C, strain CIN8, active compounds read low
[17] = S. cerevisiae deletion strains, locus YER110C, active compounds read low
[18] = S. cerevisiae deletion strains, locus YER155C, strain BEM2, active compounds read low
[19] = S. cerevisiae deletion strains, locus YER167W, strain BCK2, active compounds read low
[20] = S. cerevisiae deletion strains, locus YGL078C, strain dbp3, active compounds read low
[21] = S. cerevisiae deletion strains, locus YGL086W, strain mad1, active compounds read low
[22] = S. cerevisiae deletion strains, locus YGL248W, strain PDE1, active compounds read low
[23] = S. cerevisiae deletion strains, locus YGR135W, strain pre9, active compounds read low
[24] = S. cerevisiae deletion strains, locus YGR252W, strain gcn5, active compounds read low
[25] = S. cerevisiae deletion strains, locus YHR030C, strain SLT2, active compounds read low
[26] = S. cerevisiae deletion strains, locus YHR079C, strain IRE1 (second series), active compounds read low
[27] = S. cerevisiae deletion strains, locus YHR094C, strain hxt1, active compounds read low
[28] = S. cerevisiae deletion strains, locus YHR129C, strain ARP1, active compounds read low
[29] = S. cerevisiae deletion strains, locus YHR200W, strain rpn10, active compounds read low
[30] = S. cerevisiae deletion strains, locus YIL066C, strain RNR3, active compounds read low
[31] = S. cerevisiae deletion strains, locus YIL073C, strain SPO22, active compounds read low
[32] = S. cerevisiae deletion strains, locus YIL125W, strain kgd1, active compounds read low
[33] = S. cerevisiae deletion strains, locus YIR030C, strain dcg1, active compounds read low
[34] = S. cerevisiae deletion strains, locus YJL095W, strain BCK1, active compounds read low
[35] = S. cerevisiae deletion strains, locus YJL134W, strain LCB3, active compounds read low
[36] = S. cerevisiae deletion strains, locus YJL168C, strain set2, active compounds read low
[37] = S. cerevisiae deletion strains, locus YJL187C, strain SWE1 (second series), active compounds read low
[38] = S. cerevisiae deletion strains, locus YJR043C, strain POL32, active compounds read low
[39] = S. cerevisiae deletion strains, locus YKL009W, strain mrt4, active compounds read low
[40] = S. cerevisiae deletion strains, locus YKL068W, active compounds read low
[41] = S. cerevisiae deletion strains, locus YKL085W, strain MDH1 (second series), active compounds read low
[42] = S. cerevisiae deletion strains, locus YKL085W, strain MDH1, active compounds read low
[43] = S. cerevisiae deletion strains, locus YKL190W, strain CNB1, active compounds read low
[44] = S. cerevisiae deletion strains, locus YKR001C, strain vps1, active compounds read low
[45] = S. cerevisiae deletion strains, locus YLR039C, strain RIC1, active compounds read low
[46] = S. cerevisiae deletion strains, locus YLR058C, strain SHM2, active compounds read low
[47] = S. cerevisiae deletion strains, locus YLR102C, strain apc9, active compounds read low
[48] = S. cerevisiae deletion strains, locus YLR262C, strain YPT6, active compounds read low
[49] = S. cerevisiae deletion strains, locus YLR268W, strain sec22, active compounds read low
[50] = S. cerevisiae deletion strains, locus YLR330W, strain CHS5, active compounds read low
[51] = S. cerevisiae deletion strains, locus YLR342W, strain FKS1 (second series), active compounds read low
[52] = S. cerevisiae deletion strains, locus YLR371W, strain rom2, active compounds read low
[53] = S. cerevisiae deletion strains, locus YLR418C, strain cdc73, active compounds read low
[54] = S. cerevisiae deletion strains, locus YML016C, strain PPZ1, active compounds read low
[55] = S. cerevisiae deletion strains, locus YML032C, strain rad52, active compounds read low
[56] = S. cerevisiae deletion strains, locus YML124C, strain tub3, active compounds read low
[57] = S. cerevisiae deletion strains, locus YMR078C, strain ctf18, active compounds read low
[58] = S. cerevisiae deletion strains, locus YMR223W, strain ubp8, active compounds read low
[59] = S. cerevisiae deletion strains, locus YMR307W, strain GAS1, active compounds read low
[60] = S. cerevisiae deletion strains, locus YNL067W, strain RPL9B, active compounds read low
[61] = S. cerevisiae deletion strains, locus YNL233W, strain BNI4, active compounds read low
[62] = S. cerevisiae deletion strains, locus YNL250W, strain rad50, active compounds read low
[63] = S. cerevisiae deletion strains, locus YNL271C, strain bni1, active compounds read low
[64] = S. cerevisiae deletion strains, locus YNL298W, strain CLA4, active compounds read low
[65] = S. cerevisiae deletion strains, locus YNL307C, strain MCK1, active compounds read low
[66] = S. cerevisiae deletion strains, locus YNR052C, strain pop2, active compounds read low
[67] = S. cerevisiae deletion strains, locus YOL006C, strain TOP1, active compounds read low
[68] = S. cerevisiae deletion strains, locus YOL012C, strain htz1
[69] = S. cerevisiae deletion strains, locus YOL147C, strain pex11, active compounds read low
[70] = S. cerevisiae deletion strains, locus YOR061W, strain CKA2, active compounds read low
[71] = S. cerevisiae deletion strains, locus YOR069W, strain VPS5, active compounds read low
[72] = S. cerevisiae deletion strains, locus YOR136W, strain idh2, active compounds read low
[73] = S. cerevisiae deletion strains, locus YOR144C, strain elg1, active compounds read low
[74] = S. cerevisiae deletion strains, locus YOR184W, strain ser1, active compounds read low
[75] = S. cerevisiae deletion strains, locus YOR316C, strain cot1, active compounds read low
[76] = S. cerevisiae deletion strains, locus YPL241C, strain CIN2, active compounds read low
[77] = S. cerevisiae deletion strains, locus YPR119W, strain clb2, active compounds read low
[78] = S. cerevisiae deletion strains, locus YPR141C, strain kar3, active compounds read low
[79] = S. cerevisiae deletion strains, locus YPR163C, strain tif3, active compounds read low
[80] = S. cerevisiae deletion strains, locus YPR167C, strain met16, active compounds read low
[81] = S. cerevisiae deletion strains, strain wtn01, active compounds read low

Measured: normalized growth

CC(=O)c1c(O)c(C)c(O)c2c1oc1c(C(C)=O)c(O)c(C)c(O)c12
inactive: [1] 1 | [2] 0.991 | [3] 0.981 | [4] 0.961 | [5] 0.942 | [6] 0.963 | [7] 0.98 | [8] 0.981 | [9] 0.934 | [11] 0.988 | [12] 0.979 | [13] 0.934 | [14] 0.966 | [16] 0.98 | [17] 0.976 | [18] 0.973 | [19] 0.963 | [20] 0.987 | [21] 0.993 | [22] 0.973 | S. cerevisiae deletion strains, locus YGR078C, strain PAC10, active compounds read low 0.943 | [23] 0.954 | S. cerevisiae deletion strains, locus YGR229C, strain SMI1, active compounds read low 0.901 | [24] 0.906 | [25] 0.961 | [26] 0.953 | [27] 0.978 | [28] 0.975 | [29] 0.938 | [30] 0.924 | [31] 0.942 | [32] 0.983 | [33] 0.952 | [34] 0.909 | [35] 0.977 | [36] 0.968 | [37] 0.944 | [38] 0.926 | S. cerevisiae deletion strains, locus YJR075W, strain HOC1, active compounds read low 0.974 | [39] 0.944 | [40] 0.995 | [41] 0.982 | [42] 0.982 | [43] 0.988 | [45] 0.722 | [46] 0.966 | [47] 0.979 | [48] 0.827 | [49] 0.906 | [50] 0.983 | [51] 0.882 | [52] 0.979 | [53] 0.9 | [54] 0.975 | [56] 0.964 | [57] 0.966 | [58] 0.921 | S. cerevisiae deletion strains, locus YMR263W, strain SAP30, active compounds read low 0.957 | [59] 0.901 | [60] 0.961 | S. cerevisiae deletion strains, locus YNL128W, strain TEP1, active compounds read low 0.972 | S. cerevisiae deletion strains, locus YNL153C, strain GIM3, active compounds read low 0.986 | [61] 0.943 | [62] 0.977 | [63] 0.985 | [64] 0.958 | [65] 0.941 | S. cerevisiae deletion strains, locus YNL322C, strain KRE1, active compounds read low 0.989 | [67] 0.921 | [68] 0.749 | [69] 0.958 | [70] 0.963 | [71] 0.988 | [72] 0.967 | [73] 0.971 | [74] 0.88 | [75] 0.972 | S. cerevisiae deletion strains, locus YPL055C, strain LGE1, active compounds read low 0.95 | [76] 0.962 | [77] 0.971 | [78] 0.985 | [79] 0.98 | [80] 0.974 | [81] 0.932 | S. cerevisiae strains, strain wild type, active compounds read low 0.954
active: [10] 0.918 | [15] 0.91 | [44] 0.638 | [55] 0.891 | [66] 0.852

Cc1c(O)c(C(=O)CC(C)C)c2oc3c(C(=O)CC(C)C)c(O)c(C)c(O)c3c2c1O
inactive: [1] 1.01 | [2] 0.943 | [3] 0.993 | [4] 1.01 | [5] 0.994 | [6] 0.978 | [7] 1 | [8] 0.991 | S. cerevisiae deletion strains, locus YDL185W, strain tfp1, active compounds read low 1 | [9] 0.987 | [10] 0.972 | [11] 1.01 | [12] 1 | [13] 0.997 | [14] 0.985 | [15] 0.978 | [16] 1.01 | [17] 0.995 | [18] 0.995 | [19] 0.996 | [20] 0.985 | [21] 0.989 | [22] 0.994 | [23] 0.996 | [24] 0.918 | [25] 1 | [26] 0.987 | [27] 0.986 | [28] 1 | [29] 0.983 | [30] 1 | [31] 0.983 | [32] 0.995 | [33] 0.993 | [34] 0.994 | [35] 1 | [36] 0.994 | [37] 1 | [38] 0.958 | [39] 0.977 | [40] 1 | [41] 1.01 | [42] 1.01 | [43] 1 | [44] 0.935 | [45] 0.787 | [46] 1 | [47] 0.982 | [48] 0.811 | [49] 0.985 | [50] 1 | [51] 0.978 | [52] 0.999 | [53] 0.92 | [54] 1.01 | [55] 0.999 | [56] 0.99 | [57] 1 | [58] 0.996 | [59] 0.827 | [60] 1.01 | [61] 0.968 | [62] 1.01 | [63] 1 | [64] 1 | [65] 0.994 | [66] 1.01 | [67] 0.977 | [68] 0.768 | [69] 0.987 | [70] 1 | [71] 1.01 | [72] 0.99 | [73] 0.996 | [74] 0.974 | [75] 0.986 | [76] 1 | [77] 0.989 | [78] 0.991 | [79] 0.99 | [80] 1 | [81] 0.975
